# In the library only some 3.4% were active in any assay of this set; here they are far more common.
# Mito fusion act: inhibitors of mitochondrial division or activators of mitochondrial fusion; hit rate 0.23% among 320,000; Potency, µM (highest dose often 46.1 µM), inactives show top-dose growth rescue (activation), hits mostly activators; S. cerevisiae fusion-defective mutant growth rescue, CellTiterGlo 48 h; further: % of control where 0% means no effect; nearly all actives have a fitted effect of over 45% in size
#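 Read-out: ATP-based luminescence (CellTiterGlo, 10 min ambient) reporting growth of fusion-defective ts yeast after 48 hours at 37C on glycerol/ethanol YPEG medium in the presence of compound.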
# VDR inh: blocks the human vitamin D receptor; P11473; VDR-SRC2-3 peptide fluorescence polarization, 2 h; Potency, µM, for inactives: max response, negative = inhibition, hits mostly inhibitors; hit rate 0.93% among 400,000; AID 504847; further: on the % scale 0 is the no-effect control and ±100 the full control effect
#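 Fluorescence polarization assay measuring small-molecule disruption of VDR binding to the coregulator peptide SRC2-3. Compounds were pin-transferred (23 nl) into the reagent mix and incubated 2 h at room temperature before reading.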
# PLK1 PBD inh: blocks phosphopeptide binding to human PLK1 polo-box domain; P53350; Plk1 PBD binding of FITC phosphopeptide, fluorescence polarization; Potency, µM, for the others: max response, negative = inhibition, hits mostly inhibitors; hit rate 2.8% among 360,000; AID 720504; further: series mostly up to about 57 µM; on the % scale 0 is the no-effect control and ±100 the full control effect; nearly all actives have a fitted effect of over 65% in size
# PKM2 act: increases activity of human pyruvate kinase M2; AID 1631; hit rate 0.34% among 260,000; Potency, µM (series often up to 57.5 µM), for inactives: at the top dose activation, most hits filed as activators; purified PKM2, Kinase-Glo ATP luminescence, activation; response scale: 0% is enzyme alone, no compound; P14618; further: on the % scale 0 is the no-effect control and ±100 the full control effect; nearly all actives have a fitted effect of over 55% in size
# Target sequence (P14618 whole entry, looked up): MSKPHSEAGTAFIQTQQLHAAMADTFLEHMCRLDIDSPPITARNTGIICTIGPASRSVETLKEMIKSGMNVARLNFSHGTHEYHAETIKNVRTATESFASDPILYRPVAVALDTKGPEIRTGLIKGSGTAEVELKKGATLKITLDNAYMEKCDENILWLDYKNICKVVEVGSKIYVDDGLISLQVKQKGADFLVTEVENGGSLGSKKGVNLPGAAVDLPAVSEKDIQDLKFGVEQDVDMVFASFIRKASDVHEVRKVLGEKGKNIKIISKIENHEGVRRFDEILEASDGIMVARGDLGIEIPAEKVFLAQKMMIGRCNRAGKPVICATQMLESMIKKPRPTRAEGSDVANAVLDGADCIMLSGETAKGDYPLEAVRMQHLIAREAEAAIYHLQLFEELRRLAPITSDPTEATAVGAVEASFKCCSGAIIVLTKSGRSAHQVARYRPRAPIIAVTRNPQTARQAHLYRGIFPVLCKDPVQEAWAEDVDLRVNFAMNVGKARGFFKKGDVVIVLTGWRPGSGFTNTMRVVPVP
#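 Purified hPK-M2 (>95%) run at intermediate activity with 0.1 mM ADP and 0.5 mM PEP in 50 mM imidazole pH 7.2, KCl, MgCl2; 1 h room temperature. ATP formed read by Kinase-Glo luminescence; normalized to uninhibited and no-enzyme controls.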
# GCN5L2 inh: GCN5L2 (KAT2A) acetyltransferase inhibition | GCN5L2 HAT assay, ThioGlo1 CoA-SH fluorescence | Potency, µM (top dose mostly 58.9 µM), for the others: at the highest dose activity change, negative = inhibition, actives largely listed as inhibitors | hit rate 0.21% among 390,000 | AID 504327; further: on the % scale 0 is the no-effect control and ±100 the full control effect
#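 Free CoA generated was detected with ThioGlo1 (50uM) fluorescence at Ex340nm/Em540nm, read immediately and after 20 min at room temperature. Enzyme, 20 nM in HEPES pH 7.5 buffer, saw compounds 15 min before adding 75uM H3(1-25) peptide and 70uM acetyl-CoA.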
# GLS inhibitor: inhibitors of human glutaminase (GLS) | O94925 | Potency, µM (highest dose often 45.5 µM), inactives show top-dose activity change, negative = inhibition, usual class: inhibitors | hit rate 0.21% among 410,000 | GLS enzymatic activity, qHTS titration; further: on the % scale 0 is the no-effect control and ±100 the full control effect
#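 Glutamate formation by hKGA was monitored fluorometrically using coupled glutamate oxidase, HRP and Amplex Red. Substrate was added as 1 mM L-glutamine solution; incubation was 30 min at RT after an initial read.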
# The depositor's hits bear a star; ? = inconclusive; / = no result shown; [ ] = remark or other dose. The call rests on the fitted dose curve; in most records, active means well fitted curve in the direction sought with a large enough effect; inconclusive means small, poorly fitted or top-dose-only effect, or another doubt; inactive means no such curve, though single readings can be large; an effect the other way counts as inactive or inconclusive. Potency means the concentration at half of the fitted maximal effect.
SMILES,Mito fusion act,VDR inh,PLK1 PBD inh,PKM2 act,GCN5L2 inh,GLS inhibitor
COc1cc(NC(=O)c2ccc(Cl)cc2)c(OC)cc1NC(=O)CN1CCCCC1,2%,-24%,30µM*,0%,-4%,0%
O=C(O)c1cnc(-c2ccccc2)nc1Sc1ccc(Cl)cc1Cl,6%,?,27µM*,-1%,-9%,-3%
COc1cc(C2CC(=O)Nc3c2c(=O)n(C)c(=O)n3C)cc(OC)c1OC (stereo unspecified),/,7%,/,/,-6%,2%
CC(=O)Nc1ccc(NC(=O)CSc2nnc(-c3cccs3)n2C)cc1,1%,-11%,2%,/,-7%,1%
Cc1cc2nc(-c3ccc(SCc4ccc(C(=O)O)cc4)nc3)[nH]c2cc1C,2%,1%,19µM*,22%,?,-22%
COc1ccc(OCCCn2c(CCNC(=O)C3CCCCC3)nc3ccccc32)cc1,/,-13%,/,/,/,/
CCN(CC(=O)Nc1c(F)cccc1F)C(=O)C1CC(=O)N(CCc2ccc(OC)c(OC)c2)C1 (stereo unspecified),-5%,-4%,-2%,/,1%,0%
O=C(NCc1ccc2c(c1)OCO2)c1ccc(CS(=O)(=O)Cc2cccc(Cl)c2)o1,-1%,24%,0%,0%,0%,4%
CCN(c1ccccc1)c1nc(C#N)nc(N(CC)c2ccccc2)n1,-6%,?,21µM*,0%,-18%,0%
COc1ccc(OC)c(S(=O)(=O)NC2CC(=O)N(c3cccc(F)c3)C2)c1 (stereo unspecified),0%,24%,1%,/,-12%,-5%
Cc1ccc(Cl)cc1N1CCN(C(=O)CCS(=O)(=O)c2cccc3nonc23)CC1,14µM*,-9%,-13%,-1%,-20%,7%
O=c1[nH][nH]c2c1[C@H](c1ccc(F)cc1)O[C@H](C1CCCCC1)C2,/,/,-29%,/,/,12%
CCc1c(C)c(C#N)c2[nH]c3ccccc3n2c1=S,26%,?,13µM*,-12%,?,?
N#CC(C#N)=C1C=C2C=C(N3CCCCCC3)CCC2CC1 (stereo unspecified),?,-18%,-67%,-1%,-8%,6%
O=C(NCc1cccs1)C1CCN(S(=O)(=O)c2ccccc2F)CC1,3%,1%,-14%,14µM*,-2%,-12%
c1ccc(N2CCN(c3nc4cc5c(cc4s3)OCO5)CC2)cc1,4%,?,27µM*,1%,-9%,-1%
CCC(CC)NC(=O)/C=C/c1ccccc1Cl,10%,50µM*,30µM*,-17%,1%,17%
O=S(=O)([O-])CCC[N+]1(CC#Cc2ccccc2)CCCCC1,15%,?,4.7µM*,1%,0%,?
CN(C)C(=O)NC(NC(=S)Nc1ccccc1)C(Cl)(Cl)Cl (stereo unspecified),2%,?,12µM*,-6%,-4%,-15%
O=C(NCc1ccc(Cl)cc1)c1ccc2nc[nH]c2c1,-4%,?,30µM*,0%,3%,15%
O=C(/C=C/c1cccnc1)c1ccccc1O,4%,?,-21%,13%,-7%,-10%
O=C(Nc1ccccc1)C12CC1/C(=N\O)c1ccccc1O2 (stereo unspecified),/,3%,/,/,-24%,/
Clc1ccc(OCc2nc3ccccc3n2Cc2ccccc2)c(Cl)c1,/,-8%,/,/,0%,-4%
C[C@@H]1CC=C[C@H]2[C@H]1C(=O)N(Cc1ccccc1)[C@H]2c1ccc2ccccc2c1Br,?,-30%,24µM*,-1%,0%,1%
CCCCc1ccc(Nc2ncnc3c2cnn3-c2ccc(C)cc2)cc1,/,4%,/,/,-9%,5%
SMILES,Mito fusion act,VDR inh,PLK1 PBD inh,PKM2 act,GCN5L2 inh,GLS inhibitor
Cn1cc(-c2coc3c(C(=O)NCc4cccc(Cl)c4)cccc23)cn1,/,/,-16%,/,/,5%
COc1ccc(S(=O)(=O)Nc2ccc3c(c2)OCO3)cc1,3%,2%,-4%,25µM*,-3%,23%
COc1cc2cc(C(=O)Nc3ccccc3)c(N)nc2cc1OC,-8%,-19%,24µM*,-3%,-18%,7%
COc1cccc(NC(=O)CSc2nnc(-c3cccc(OC)c3)o2)c1,/,24%,/,/,-17%,-2%
N#CCCCS(=O)(=O)c1ccccc1,/,3%,/,/,/,/
Clc1ccc(CO/N=C2\CCCc3nonc32)cc1,8%,?,21µM*,3%,-7%,?
C[C@H]1Cc2c(COc3ccccc3)nc3c(c2CO1)CN(C(=O)C1CC1)CC3,/,/,/,-1%[11.5 µM],/,/
CCN(CC)c1ccc2cc(S(=O)(=O)c3ccc(Cl)cc3)c(=O)oc2c1,16%,9%,19µM*,?,-15%,0%
O=C(c1cn(-c2ccccc2)nc1-c1ccc(F)cc1)N1CCCCC1,16µM*,-7%,-2%,1%,-3%,0%
O=C(COC(=O)C12CC3CC(CC(C3)C1)C2)NCCc1ccccc1,19%,13%,-6%,-3%,-8%,-11%
O=C(NCCc1ccccc1)c1ccc2c(c1)CCN2S(=O)(=O)c1ccc(Cl)cc1,/,2%,/,/,-6%,-2%
COc1ccc(N2C(=S)N(C(=O)c3ccccc3)C(=Nc3ccccc3)C2=Nc2ccccc2)cc1,/,?,21µM*,/,/,-21%
CCC1Nc2ncnc(N3CCc4ccccc4C3)c2N(Cc2ccc(Br)cc2)C1=O (stereo unspecified),/,/,1%,/,/,4%
CCOc1ccc(NC(=O)CN2C(=O)COc3ccc(S(=O)(=O)N4CCCCC4)cc32)cc1,7%,-10%,27µM*,/,-11%,-4%
CN(NS(=O)(=O)c1ccc([N+](=O)[O-])cc1)c1ccccc1,/,/,3µM*,/,/,32%
Cc1cc(C)c2nc(SCC(=O)Nc3ccccc3N3CCOCC3)c(C#N)cc2c1,/,-8%,30µM*,/,/,3%
Cc1ccccc1CS(=O)(=O)Cc1ccc(C(=O)NCCc2ccccc2)o1,3%,-17%,30µM*,/,-5%,-2%
CCOC(=O)Cc1csc(NC(=O)CC)n1,1%,-3%,-8%,0%,0%,19%
CC(C)(C)c1nnc(NS(=O)(=O)c2ccc(F)cc2)s1,/,79µM*,9.5µM*,/,/,-26%
CCc1nc2c(OCCn3cccc3)cccn2c1N(C)C(=O)C1CC1,/,/,-11%,/,/,4%
CCOC(=O)Cc1cnc(NC(=O)CSc2nc(N)cc(=O)[nH]2)s1,1%,?,17µM*,-2%,4%,4%
CSc1cccc(NC(=O)N2CCN(c3cc(-c4noc(C)n4)ccc3C)CC2)c1,/,-3%,/,/,-10%,2%
CCCCCn1c(SCCN2CCOCC2)nc2c1c(=O)[nH]c(=O)n2C,2%,-6%,30µM*,1%,-6%,-4%
N#C/C(=C\c1ccc(N2CCOCC2)o1)c1nc2ccccc2[nH]1,-4%,-1%,66%,-7%,-29%,-3%
Cc1ccc(CCNC(=O)CS(=O)Cc2nc(-c3ccccc3C)oc2C)cc1 (stereo unspecified),/,-11%,/,/,2%,-6%

# Bioassay records from PubChem BioAssay.
